TEAD-YAP block = TEAD-YAP interaction inhibition, primary screen, TEAD-YAP interaction inhibitor project, luminescence, HEK-TIYL cells; TEAD-Gal4/YAP UAS-luciferase luminescence; inhibition, % at 9.12 µM; 640,000 compounds, 1.4% hits; AID 1259422, 2018; in the data active means inhibition above about 32%;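 further: 0% = median of test compound wells and 100% = reference inhibitor wells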
MITF inh = MITF inhibitors, primary screen, biochemical, AlphaScreen, human; AlphaScreen MITF homodimerization, bead proximity signal; inhibition, % at 2.6 µM; 650,000 compounds, 0.91% hits; AID 1259374, 2018; in the data active means inhibition above about 50%;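 further: 0% = vehicle wells with protein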
FBW7 act = FBW7 E3 ligase activators, primary screen, biochemical, AlphaScreen, human; F-box/WD repeat-containing protein 7 (Homo sapiens), Q969H0; AlphaScreen FBW7–phospho-cyclin E peptide binding, activator screen; normalized activity (activation), % at 26.1 µM; 650,000 compounds, 0.13% hits; AID 1259310, 2017; in the data active means normalized activity above about 1.9%;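 further: purified mutant Fbw7 with reduced substrate affinity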
GPR151 activ = activators of human GPR151, primary screen, cell-based, PathHunter beta-arrestin, luminescence. activation, % at 11.2 µM. PathHunter beta-arrestin GPR151 cells. 650,000 compounds, 1% hits; in the data active means activation above about 4.9%;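 further: 0% = median of compound wells and 100% = cells with positive control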
Target sequence (Q8TDV0 whole entry, looked up): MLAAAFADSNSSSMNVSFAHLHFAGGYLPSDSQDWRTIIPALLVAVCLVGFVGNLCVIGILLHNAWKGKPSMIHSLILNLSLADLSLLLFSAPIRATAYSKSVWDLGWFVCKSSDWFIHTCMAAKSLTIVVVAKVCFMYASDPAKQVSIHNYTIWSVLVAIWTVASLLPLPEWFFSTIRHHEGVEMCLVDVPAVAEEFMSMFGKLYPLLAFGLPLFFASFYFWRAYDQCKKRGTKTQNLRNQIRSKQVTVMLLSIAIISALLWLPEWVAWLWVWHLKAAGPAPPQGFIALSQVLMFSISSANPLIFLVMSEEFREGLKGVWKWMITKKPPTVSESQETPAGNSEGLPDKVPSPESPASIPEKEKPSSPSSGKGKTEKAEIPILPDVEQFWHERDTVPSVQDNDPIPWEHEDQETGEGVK
GPR151 conf act = GPR151 activators, triplicate retest, confirmation, cell-based, PathHunter beta-arrestin, luminescence; 6,700 tested, under 10 active; shares compounds with GPR151 activ; GPR151 PathHunter beta-arrestin cells, 90 min; % of EA-reagent control over plate median; activation, % at 11.2 µM;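 active means mean percent activation across replicates above the confirmation screen cutoff of 4.91%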
GPR119 counter = GPR119 activators in beta-arrestin cells, counter-screen for GPR151 activator project, cell-based, PathHunter beta-arrestin, luminescence, triplicate | shares compounds with GPR151 activ | 90 min; 0 = compound-well median, 100 = enzyme-acceptor control | activation, % at 11.2 µM | 6,700 compounds, 0.3% hits | AID 1508611, 2020;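 active means mean percent activation in the counterscreen above 29.09%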;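 further: counterscreen on off-target GPR119 to flag nonselective hits from the GPR151 activator screen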
* = called active by the depositor; nt = no result shown; ! = a repeat was not active. An excerpt weighted towards active compounds, which were near 3.4% of everything screened.

SMILES | TEAD-YAP block | MITF inh | FBW7 act | GPR151 activ | GPR151 conf act | GPR119 counter
COc1ccc(CCNc2ccnc(N3CCOCC3)n2)cc1 | 2.5 | -10.2 | 0.1 | 1.8 | nt | nt
CC(N)(Cc1ccc(O)cc1)C(=O)O (centres undefined) | 4.5 | 6.4 | -0.2 | 5.2*! | 0.0 | 3.1
CCCC(=O)N(CC)c1ccccc1C | -2.1 | 5.5 | 0.2 | 0.4 | nt | nt
COc1cc(NC(=O)c2ccc3nc(-c4cccc(C(C)=O)c4)sc3c2)cc(OC)c1OC | -27.1 | 7.1 | 0.1 | 13.2* | 0.6 | 2.0
CS(=O)(=O)N(CC(=O)Nc1cccc(F)c1)Cc1ccccc1 | 22.5 | 12.0 | -0.2 | 6.3* | 0.2 | -0.6
COc1ccc(C2C([N+](=O)[O-])=C(N)Oc3cc(C)oc(=O)c32)cc1OC (centres undefined) | 4.3 | 20.6 | 0.3 | 0.3 | nt | nt
COc1ccccc1OCCC(=O)OCC(=O)Nc1ccc(F)c(F)c1 | -8.7 | -2.3 | 0.1 | -0.8 | nt | nt
O=C(CCC(=O)OCC(=O)c1ccc(Cl)c(Cl)c1)Nc1ccc(F)cc1 | 0.1 | 12.8 | 0.6 | 0.6 | nt | nt
Cc1ccc(NC(=O)/C(C#N)=C/c2ccc(N(C)C)o2)cc1C | -46.9 | 1.4 | 0.0 | 1.8 | nt | nt
CCCCC(C(=O)Nc1cccc(C)c1)N1C(=O)c2cc(Cl)c(Cl)cc2C1=O (centres undefined) | -1.8 | 21.7 | -0.2 | 8.3* | 0.5 | 12.3
C[C@H](CN)Oc1ncccc1C(=O)Nc1ccc2[nH]ncc2c1 | 0.9 | -9.3 | -0.1 | 5.7* | -0.6 | 3.5
COc1ccc(C)cc1NS(=O)(=O)c1ccc(C)cc1 | 7.1 | -13.4 | -0.1 | -0.5 | nt | nt
CC(=O)Nc1ccc(N2CCCC2)c(Cl)c1 | -0.7 | 5.7 | 0.0 | -0.7 | nt | nt
COC(=O)C(NC(=O)c1ccc(Br)cc1)c1ccccc1 (centres undefined) | 15.7 | -3.6 | -0.1 | 9.0* | 2.1 | 11.6
Cc1nn(C)c(Cl)c1S(=O)(=O)N1CCc2ccccc2C1CN1C(=O)c2ccccc2C1=O (centres undefined) | -2.2 | -17.0 | 0.0 | -1.2 | nt | nt
C=C(C)CNc1nncc(-c2ccccc2C)n1 | -4.5 | -5.5 | 0.4 | 6.2* | -0.1 | 1.1
Cc1ccccc1C1CC(=O)Nc2cc3c(cc21)OCO3 (centres undefined) | 6.2 | 11.3 | 0.2 | 6.0* | 0.5 | 6.5
CN(C)CCNC(=O)c1ccc(Sc2ccccc2Cl)c([N+](=O)[O-])c1 | -11.9 | -7.8 | 0.0 | -0.4 | nt | nt
c1ccc(-c2nc(NC3CCCCC3)c3ccccc3n2)cc1 | 7.7 | 9.2 | 0.0 | 0.9 | nt | nt
COc1ccc(Nc2nc(Nc3cccc(C(F)(F)F)c3)nc(N3CCOCC3)n2)cc1 | 16.3 | 2.4 | 0.0 | 0.4 | nt | nt
CCCS(=O)(=O)N1CCN(Cc2cc(OC)c(OC)cc2OC)CC1 | -0.1 | 28.4 | 1.1 | 1.0 | nt | nt
Cc1cccnc1NC(=S)NC(=O)c1cccc(Cl)c1 | -76.7 | 2.6 | 0.0 | 5.0* | 1.3 | 14.8
COc1ccc(S(=O)(=O)Nc2ccc(Cl)cc2)cc1I | 8.7 | 2.2 | 0.1 | 18.8* | 0.1 | 5.9
O=[N+]([O-])c1ccc(CSC2=NCCN2S(=O)(=O)c2ccc([N+](=O)[O-])cc2)cc1 | 3.9 | 3.5 | -0.1 | 1.7 | nt | nt
NS(=O)(=O)c1ccc(N=Cc2ccc[nH]2)cc1 | -5.0 | -1.8 | -0.2 | -1.0 | nt | nt
Cc1cc(CN(C)C(=O)CC2(c3ccccc3C)CC(=O)N(Cc3cccnc3)C2=O)n[nH]1 (centres undefined) | -9.3 | -4.8 | -0.1 | 1.4 | nt | nt
O=C(NCc1cccnc1)c1ccnc(Nc2cnccn2)c1 | 5.2 | 8.6 | 0.7 | 6.6* | -0.6 | 3.3
CC(Oc1ccc(Br)cc1)C(=O)Nc1cccc([N+](=O)[O-])c1 (centres undefined) | -8.2 | 18.7 | 0.1 | 6.1* | 1.6 | -3.0
CCOc1cc(C(=O)Nc2ccc(NC(=O)c3ccc(C(C)(C)C)cc3)cc2)cc(OCC)c1OCC | 1.1 | 16.5 | 0.1 | -0.9 | nt | nt
